Compound activity deposited in PubChem by National Center for Advancing Translational Sciences (NCATS).
Shown are actives, neighbours in structure and some others; about 12% of the full set was active somewhere.
Sfp PPTase inh: blocks B. subtilis Sfp PPTase activity; Q9F4F7; Biochemical Sfp PPTase activity, qHTS; Potency, µM, inactives show largest response in the series, negative = inhibition, most hits filed as inhibitors; actives 3.5% (n = 310,000); AID 1490;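 further: the enzyme is Sfp with the accession as filed and its product quenches rhodamine fluorescence; 0% = enzyme reaction without inhibitor and -100% = no enzyme wells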
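Fluorescence-quenching assay with 15 nM Sfp, 5 uM rhodamine-CoA and 12.5 uM BHQ-2-labelled ybbR peptide in pH 7.6 Hepes/MgCl2 buffer. Enzyme was pre-incubated with compound for 15 min at room temperature. Rate was taken from the 30-min fluorescence change (525/598 nm).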
HP1b chromo inh: blocks HP1-beta chromodomain binding to methylated histone tails; Potency, µM (highest dose often 114 µM), for the others: top-dose activity change, negative = inhibition, usual class: inhibitors; AlphaScreen HP1-beta / biotin-H3K9me3 peptide binding; P83916; actives 0.56% (n = 390,000); further: nearly all actives have a fitted effect of over 70% in size
Target sequence (P83916 whole entry, looked up): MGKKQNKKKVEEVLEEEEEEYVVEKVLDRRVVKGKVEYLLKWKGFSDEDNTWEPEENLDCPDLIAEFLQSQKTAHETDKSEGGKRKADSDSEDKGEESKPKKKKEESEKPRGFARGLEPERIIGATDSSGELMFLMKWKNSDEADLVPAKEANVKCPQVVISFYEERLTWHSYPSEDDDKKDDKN
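HP1-beta protein (50 nM final) preincubated 30 min at room temperature with biotinylated H3(1-18)K9me3 peptide (50 nM) in PBS pH 7.4, 0.01% Tween-20, then compound added for 30 min. AlphaScreen streptavidin donor/nickel chelate acceptor beads (10 ug/mL final), 30 min dark, luminescence read.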
BAZ2B block: BAZ2B (human) inhibition; AlphaScreen BAZ2B-H3K14Ac peptide displacement; actives 4.4% (n = 360,000); Q9UIF8; Potency, µM (top dose mostly 114 µM), for the others: at the highest dose activity change, negative = inhibition, hits mostly inhibitors; further: on the % scale 0 is the no-effect control and ±100 the full control effect; nearly all actives have a fitted effect of over 60% in size
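BAZ2B (50 nM) with biotin-H3(5-23)K14Ac peptide (50 nM) in PBS pH 7.4, 0.01% Tween-20, preformed 30 min, then compound 30 min at room temperature; top concentration 110uM. AlphaScreen streptavidin donor/nickel chelate acceptor beads (10 ug/mL final), 20 min dark, signal read.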
G9a block: blocks human histone lysine methyltransferase G9a; actives 8.8% (n = 350,000); Potency, µM (highest dose often 102 µM), for inactives: at the top dose activity, negative = inhibition, most hits filed as inhibitors; Q96KQ7; G9a H3K9 monomethylation, AlphaScreen, 2 h; AID 504332; further: on the % scale 0 is the no-effect control and ±100 the full control effect; nearly all actives have a fitted effect of over 75% in size
Target sequence (Q96KQ7 913-1193 limits assumed): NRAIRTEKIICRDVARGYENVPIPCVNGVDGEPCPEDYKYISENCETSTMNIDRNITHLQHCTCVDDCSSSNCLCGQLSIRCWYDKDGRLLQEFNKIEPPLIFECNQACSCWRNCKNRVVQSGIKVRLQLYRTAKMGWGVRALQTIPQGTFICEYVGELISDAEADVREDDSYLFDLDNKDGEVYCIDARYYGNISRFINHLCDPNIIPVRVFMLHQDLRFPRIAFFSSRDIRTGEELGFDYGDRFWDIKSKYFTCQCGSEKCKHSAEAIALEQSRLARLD
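G9a (20 nM) preincubated 15 min RT with compounds, then 500 nM biotinylated H3K9 peptide and 20 uM SAM added; 2 h RT reaction. Monomethyl-H3K9 product detected by AlphaScreen with anti-H3K9me1 antibody, streptavidin donor and anti-rabbit IgG acceptor beads.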
L3MBTL1 block: L3MBTL1 (human) inhibition; Q9Y468; AlphaScreen L3MBTL1–H3K9me1 peptide binding; Potency, µM (highest dose often 57.1 µM), for the others: at the highest dose activity, negative = inhibition, most hits filed as inhibitors; actives 0.66% (n = 230,000); further: on the % scale 0 is the no-effect control and ±100 the full control effect; nearly all actives have a fitted effect of over 60% in size
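Displacement of a biotinylated histone H3(1-15) peptide monomethylated at Lys9 (75 nM) from L3MBTL1 (50 nM) was measured by AlphaScreen after a 30 min room-temperature compound incubation; cefsulodin titration served as intraplate control.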
JMJD2A Tudor: inhibitors of human JMJD2A Tudor domain. AlphaScreen JMJD2A-Tudor / H3K4me3 peptide binding. AID 504339. Potency, µM (highest dose often 114 µM), without a hit: at the top dose activity change, negative = inhibition, actives largely listed as inhibitors. actives 4.4% (n = 390,000). O75164; further: on the % scale 0 is the no-effect control and ±100 the full control effect; nearly all actives have a fitted effect of over 50% in size
The depositor's hits bear a star; ? = inconclusive; . = no result given; [ ] = dose if it differs, or a comment. The call rests on the fitted dose curve; in most records, active means well fitted curve in the direction sought with a large enough effect; inconclusive means small, poorly fitted or top-dose-only effect, or another doubt; inactive means no such curve, though single readings can be large; an effect the other way counts as inactive or inconclusive. Potency means the concentration at half of the fitted maximal effect.

SMILES | Sfp PPTase inh | HP1b chromo inh | BAZ2B block | G9a block | L3MBTL1 block | JMJD2A Tudor
CCSc1nc(=S)cc(C)[nH]1 | 22.4µM* | 3.8% | 18.8% | 10µM* | 21.0% | -10.9%
Cc1ccccc1Nc1c(-c2ccc(N3CCOCC3)cc2)nc2ccc(Cl)cn12 | . | 12.4% | -38.9% | ? | . | ?
Cc1ccccc1CNC(=O)c1ccccc1SCC(=O)NCc1ccco1 | . | 39.1% | -3.7% | 12.6µM* | 3.4% | -2.7%
CCCCNC(=O)Cn1c(SCc2ccccc2C)nc2ccncc21 | . | 19.1%[57 µM] | . | . | . | -6.2%[57.1 µM]
Cc1onc(-c2ccccc2)c1C(=O)NCCCc1ccccc1 | . | 43.8% | 20.7% | 2.2%[12.7 µM] | 48.4% | 4.8%
COC(=O)CCC(=O)OC1(C)C(=O)C=C2C=C(c3ccsc3)OC=C2C1=O (stereo not drawn) | 11.2% | ? | . | . | . | 50.1µM*
CCc1ccc(NC(=O)Cn2c(SCc3ccc(C)cc3)nc3ccncc32)cc1 | . | 24.6%[57 µM] | . | . | . | -14.6%[57.1 µM]
Cc1ccccc1NC(=S)NC(NC(=O)C(C)(C)C)C(Cl)(Cl)Cl (stereo not drawn) | 8.0% | 61.6% | 4.7% | ? | 0.6% | 4.3%
COc1ccc(S(=O)(=O)N2CCN(CC(=O)c3ccc(O)c(O)c3)CC2)cc1 | 44.7µM* | 16.2% | -37.8% | 28.2µM* | . | ?
C=CCn1c(SCC(=O)c2c(C)[nH]c3ccccc23)nnc1-c1ccncc1 | -9.3% | 25.3% | 3.3% | 50.1µM* | 8.9% | 1.5%[11.4 µM]
Cc1cc(C)c(C#N)c(SCc2ccccc2)n1 | ? | 353.7% | 184.0% | ? | 70.7% | 125.1%
O=C(CNc1cccc(S(=O)(=O)N2CCCC2)c1)Nc1cccc(C(F)(F)F)c1 | . | 29.4% | . | . | -3.5% | -13.2%
COc1ccc(Nc2c3c(nc4ccc(NC(=O)/C=C/c5cc(OC)c(OC)c(OC)c5)cc24)CCCC3)cc1OC | . | -20.2% | 10µM* | 15.8µM* | . | ?
CCCCCOCC1CC(C/C(C)=N/Nc2nc(-c3ccccc3)cs2)C(=O)O1 (stereo not drawn) | 70.8µM* | 2.8% | ? | 39.8µM* | -5.0% | ?
O=C(CCCOc1ccc(Br)cc1)Nc1ccc(S(=O)(=O)N2CCOCC2)cc1 | . | 17.4% | 2.7% | -33.4% | 7.3% | -19.7%
O=C(NCc1n[nH]c(=S)n1-c1cccc(Cl)c1)c1ccc(S(=O)(=O)N2CCCCC2)cc1 | -11.8% | 21.1% | 16.5% | 3.16µM* | . | -30.7%
COc1cc(C(=O)N/N=C/c2ccc3c(c2)c2ccccc2n3C)ccc1O | 11.9% | 10.0% | -22.8% | 21.9% | . | -13.9%
COCCN(C(=O)COC(=O)CCCOc1ccccc1)c1c(N)n(Cc2ccccc2)c(=O)[nH]c1=O | . | 10.5% | 11.1% | -35.0% | -2.8% | -8.3%
N#Cc1ccc(C(=O)Nc2ccc(S(=O)(=O)NC3=NCCCCC3)cc2)cc1 | 1.5% | 17.6% | ? | 50.1µM* | . | -5.9%
Cc1cccc(-c2nc(Nc3ccc(N4CCOCC4)cc3)c3ccccc3n2)c1 | 2.1% | -35.2% | 25.1µM* | 7.08µM* | -20.8% | 39.8µM*
O=C(Cc1ccc(Cl)cc1)Nc1ccc(N2CCCC2)cc1 | 19.0% | 11.2% | -2.9% | ? | . | 4.1%
Cc1ccccc1NC(=S)NC(NC(=O)COc1ccccc1)C(Cl)(Cl)Cl (stereo not drawn) | 11.7% | 19.3% | 8.8% | 8.4% | 7.8% | -6.4%
CC(=O)Nc1nc2n(n1)C(c1ccc(F)cc1)C=C(c1ccccc1)N2 (stereo not drawn) | 35.5µM* | 24.5% | 22.4µM* | 8.91µM* | -27.6% | ?
CCCCCC(=O)Nc1nc(C)c(-c2csc(Nc3ccccc3OCC)n2)s1 | ? | -12.0% | -30.3% | ? | -0.1% | ?
O=c1oc2cc(O)ccc2c2ccccc12 | 7.4% | 15.3% | ? | 2µM* | . | -3.7%
SMILES | Sfp PPTase inh | HP1b chromo inh | BAZ2B block | G9a block | L3MBTL1 block | JMJD2A Tudor
CCOC(=O)c1c(-c2ccc(C)o2)csc1NC(=O)COC(=O)c1ccc(NC(N)=O)cc1 | ? | -0.9% | 79.4µM* | 3.55µM* | . | ?
CC1(C)Cc2c(C#N)c(N3CCCC3)nc(-c3ccco3)c2CO1 | 17.8µM* | . | 26.4% | 35.5µM* | 11.8% | .
O=C(O)c1ccc2c(c1)C(=O)N(Cc1ccco1)C2=O | 0.4% | -19.0% | -23.1% | 56.2µM* | -23.8% | ?
CN1C(=O)CC[C@@H]1c1cccnc1 | -1.7% | . | . | -1.8%[21.5 µM] | . | .
CCN=C1S/C(=C\c2cn(CC(=O)NCc3ccco3)c3ccccc23)C(=O)N1CC | ? | -3.4% | -2.9% | 8.8%[59 µM] | . | -8.5%
O=C(C=Cc1ccccc1)c1cc(Br)ccc1O | . | 23.0% | . | . | . | 19.9%
CC(=O)c1cccc(NC(=O)c2oc(C)nc2C)c1 | 10.9% | -12.3% | -1.6% | 44.7µM* | -0.4% | -17.3%
Cc1ccsc1/C=C/c1ccc2cccc(O)c2n1 | 50.1µM* | 67.1% | 19.8% | ? | . | 42.5%
C=CCn1c(SCn2nnc3ccccc3c2=O)nnc1-c1ccc(F)cc1 | 8.6% | 41.4% | 10.2% | 31.6µM* | 4.5% | -6.5%
COc1ccc(/C(O)=C2/C(=O)C(=O)N(CCCN(C)C)C2c2ccc(C)o2)cc1Cl (stereo not drawn) | 89.1µM* | . | 1.6% | 44.7µM* | -1.7% | .
COc1ccc(-c2cc(=O)c3c(O)c(OC)c(OC)c(OC)c3o2)cc1OC | -5.3% | . | . | . | . | .
CCS(=O)(=O)Nc1cccc(-c2nc3cccnc3s2)c1 | 6.0% | 19.5% | 2.6% | . | . | -4.6%
O=C(Nc1nc(-c2cccc(Br)c2)cs1)Oc1ccccc1 | 12.2% | -12.0% | ? | ? | -1.7% | -32.0%
COc1cccc(-c2nnc3n2N=C(c2ccc(OC)cc2OC)CS3)c1 | 44.7µM* | . | . | . | . | ?
CC(C)(C)c1ccc(C(=O)Nn2c(CCC(=O)O)ccc2-c2cccs2)cc1 | 56.2µM* | 2.5% | ? | 4.2%[12.7 µM] | . | -33.1%
CCCn1c(=S)[nH]c2sc3c(c2c1=O)CCCC3 | 11.4% | 22.1% | -3.7% | -5.4% | . | -32.5%
